From PubChem BioAssay (Tox21)
Inconclusive results are not listed. Active and inactive are the calls of the source. Calls follow the shape of the dose curve; as a rule, active = well fitted curve in the direction sought with a large enough effect in the signal ratio in the repeat runs (not every such curve was filed as active); inconclusive = weak or mixed curves, or a change in a side signal; inactive = no such curve, though single readings can be large or run the other way; the % refers to the signal ratio.

Assay: qHTS assay to identify small molecule agonists of the NFkB signaling pathway (AID 1159509)
Conditions: NFkB-bla ME-180 cells, beta-lactamase FRET ratio, 5 h; series mostly up to 61 µM
Source text: National Center for Advancing Translational Sciences [NCATS]
NIH Chemical Genomics Center [NCGC]
U.S. Environmental Protection Agency [EPA]
National Institutes of Environmental Health Sciences [NIEHS]
National Toxicology Program [NTP]
U.S. Food and Drug Administration [FDA]
Transcription factors and their stimulated target gene expression play pivotal roles across many cellular processes including responses to environmental stimuli. Proper regulation of associated pathways is critical to maintain cell health and function. Constitutive activation of transcription factor pathways has been implicated in tumors as it may block cellular functions such as apoptosis and lead to invasion and metastasis. One important transcription factor that stimulates gene expression in response to cytokines, UV radiation, and other stimuli is nuclear factor-kappa B (NFkB). To measure activation of the NFkB pathway, the CellSensor NFkB-bla ME-180 cell line (Life Technologies, Carlsbad, CA) that stably expresses beta-lactamase reporter gene under the regulation of a NF-kB response element was used. This assay allows measurement of the NFkB pathway activity induced by compounds in a ME-180 cell line. This system quantitates NF-kB activity using a FRET-based assay system where beta-lactamase expression disrupts FRET, allowing for fluorescent measurement of activity. This cell line has been used to screen the Tox21 10K compound library and to identify compounds that induce the NFkB pathway activity.
Tox21 Assay Protocol Summary:
NFkB-bla ME-180 cells were dispensed at 2,000 cells/6 uL of assay medium per well into black wall/clear-bottom 1536-well plates using a Multidrop Combi (ThermoFisher Scientific, Waltham, MA) dispenser. After the assay plates were incubated at 37 C and 5% CO2 for an overnight, 23 nL of compounds dissolved in DMSO, positive controls or DMSO only was transferred to the assay plate by a Pintool station (Kalypsys, San Diego, CA). The assay plates were incubated at 37 C and 5% CO2 for 5 hr. One uL of LiveBLAzer B/G FRET substrate (Life Technologies) was added using a Flying Reagent Dispenser (Aurora Discovery, San Diego, CA) and the plates were incubated at room temperature for 1.5 hr. Fluorescence intensity (405 nm excitation, 460 nm and 530 nm emissions) was measured using an Envision plate reader (PerkinElmer, Shelton, CT).
With CC(C)CCCCCCN the outcome was “inactive”. In the case of CC/C=C\C#N, the outcome is reported as “inactive”. In the case of CCCCCCOC(=O)CC(CC(=O)OCCCCCC)(OC(=O)CCC)C(=O)OCCCCCC, the outcome is reported as “inactive”. In the case of CCCC(C)CO (stereo not given), the outcome is reported as “inactive”. In the case of NS(=O)(=O)c1cc2c(cc1C(F)(F)F)NC(Cc1ccccc1)NS2(=O)=O (stereo not given), the outcome is reported as “inactive”. For CC(C)c1cccc(O)c1, the outcome was “inactive”. For CCCCc1ccc(N)cc1, the outcome was “inactive”. In the case of CCN1CCCC1CNC(=O)c1cc(S(N)(=O)=O)ccc1OC (stereo not given), the outcome is reported as “inactive”. In the case of OCc1ccccn1, the outcome is reported as “inactive”. For OCC(CO)(CO)COCC(CO)(CO)CO, the outcome was “inactive”. In the case of NC(=O)c1ncn([C@@H]2O[C@H](CO)[C@@H](O)[C@H]2O)c1O, the outcome is reported as “inactive”. In the case of C=CCOCC(O)CS(=O)(=O)O (stereo not given), the outcome is reported as “inactive”. For NCCNC(=O)c1ccc(Cl)cn1, the outcome was “inactive”. In the case of CCCC(=O)O[C@]1(C(=O)CCl)[C@@H](C)C[C@H]2[C@@H]3CCC4=CC(=O)C=C[C@]4(C)[C@@]3(F)C(=O)C[C@@]21C, the outcome is reported as “inactive”. For COC(=O)CCCC(=O)O, the outcome was “inactive”. With Cc1nc(-c2ccc(OCC(C)C)c(C#N)c2)sc1C(=O)O the outcome was “inactive”. With CCn1cc(C(=O)O)c(=O)c2cc(F)c(N3CCN(C)CC3)cc21 the outcome was “inactive”. With O=C(O)c1ccc[n+]([O-])c1 the outcome was “inactive”. For CCCC=O, the outcome was “inactive”. In the case of CCCCCCCCCCC1CO1 (stereo not given), the outcome is reported as “inactive”. In the case of CC(C)[C@H](N)C(=O)OCCOCn1cnc2c(=O)[nH]c(N)nc21, the outcome is reported as “inactive”. For COC(C(=O)O)c1ccccc1 (stereo not given), the outcome was “inactive”. For O=C(O)c1ccccc1S, the outcome was “inactive”. With CC(C)c1cccc(C(C)C)c1N the outcome was “inactive”. In the case of [O-][N+](=Nc1ccccc1)c1ccccc1, the outcome is reported as “inactive”. For O=C(O)C(O)[C@H](O)[C@@H](O)[C@H](O)[C@H](O)CO (stereo not given in full), the outcome was “inactive”. In the case of CC(=O)c1ccc(C)cc1, the outcome is reported as “inactive”. With COc1cc(CCC(C)=O)ccc1O the outcome was “inactive”. With COc1cc(C(=O)N2CCOCC2)cc(OC)c1OC the outcome was “inactive”. With Cc1ccccc1C(=O)O the outcome was “inactive”. With Cc1ccc(N)cc1[N+](=O)[O-] the outcome was “inactive”. With O=C(O)/C=C/c1ccc(/C=C/C(=O)O)cc1 the outcome was “inactive”. With CC(=O)NC(Cc1ccccc1)C(=O)O (stereo not given) the outcome was “inactive”. In the case of CN(C)C(=O)C(CCN1CCC(O)(c2ccc(Cl)cc2)CC1)(c1ccccc1)c1ccccc1, the outcome is reported as “inactive”. With CCCc1ccccc1O the outcome was “inactive”. For NS(=O)(=O)c1cc(C2(O)NC(=O)c3ccccc32)ccc1Cl (stereo not given), the outcome was “inactive”. In the case of CCCCCN(CCCCC)C(=O)C(CCC(=O)O)NC(=O)c1ccc(Cl)c(Cl)c1 (stereo not given), the outcome is reported as “inactive”. With CC(C)(O)c1ccccc1 the outcome was “inactive”. In the case of CC(CCO)CCCC(C)(C)O (stereo not given), the outcome is reported as “inactive”. For C=C(C)C1CC=C(C)C(O)C1 (stereo not given), the outcome was “inactive”.
